The entries come from a sample that favours hits as a whole.
KDM5B inh: blocks human KDM5B histone demethylase activity; Q9UGL1; KDM5B demethylase, FDH-coupled NADH fluorescence (FDH is formaldehyde dehydrogenase); Potency, µM (top dose mostly 57.7 µM), hits mostly inhibitors; 220,000 tested, 2.6% active; active means well fitted inhibition curve with a large enough effect; further: nearly all actives have a fitted effect of over 70% in size
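Compound dilutions met 200 nM (final) KDM5BΔAP for 10 min at room temperature before substrate addition. The substrate mix held 12.5 µM H3K4me3 with cofactors 25 µM α-ketoglutarate and 50 µM Fe²⁺. NADH signal gain over 30 min defined activity.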
Each line names hits and unclear results; the compound was inactive in the other large screens.

O=C(CCCc1nc2ccccc2o1)NCc1ccc(F)cc1	none
CCCc1ccc(NC(=O)Cc2c[nH]c3ccccc23)cc1	none
Fc1cc(Nc2ncc(-c3cccnc3)c3c2OCC3)cc(N2CCOCC2)c1	KDM5B inh 31.6µM
C[C@]1(CO)[C@H]2Cc3sc(-c4ccsc4)nc3[C@@H](CC(=O)Nc3cccc(O)c3)[C@]2(C)CC[C@H]1O	none
Cc1ccc(C(=O)N2CCC(c3nn(C)c4c3COCC4)CC2)cn1	none
Cc1ccc(C(=O)Nc2c(N3CCCC3)c3ccccc3oc2=O)cc1	none
CCOC(=O)c1sc2cccc(F)c2c1COC(=O)c1cccs1	none
CCCCC(=O)Nc1nc(-c2ccc(F)cc2NC(C)=O)cs1	none
COc1cccc(C(=O)c2sc(Nc3ccc(F)cc3)nc2N)c1	none
O=C(NCc1cccnc1)c1nc(-c2ccccc2)c2ccccn12	none
COCCNC(=O)Cc1c[nH]c2ncc(-c3ccccc3)cc12	KDM5B inh 39.8µM
CCC(CO)Nc1ncc2cc3ccccc3nc2c1C#N (stereo unspecified)	none
O=C1OCC2=C1C(c1ccc3c(c1)OCO3)CC(=O)N2c1ccccc1 (stereo unspecified)	none
CCCCC(=O)n1ccn(S(=O)(=O)c2ccc(C)cc2)c1=O	none
CN(CCOc1ccccc1)C(=O)c1cc(Cl)c[nH]1	none
Cc1ccc2c(C(=O)NCc3cc(F)cc(F)c3)cc(NC(=O)C(C)C)cc2n1	KDM5B inh 22.4µM
COc1cc(OC)cc(OC(=O)c2cc(OC)cc(OC)c2)c1	none
CCOc1ccc(-c2cc3c(=O)n(CCNC(=O)Cc4ccccc4C)ccn3n2)cc1	KDM5B inh 22µM
Cc1cc(C)cc(NC(=O)CSc2nnc(-c3cccs3)n2-n2cccc2)c1	none
CCCCNC(=O)c1cc(-c2ccc3c(c2)OCO3)on1	none
CC(=O)Nc1ccc(C2(C(=O)N(C)Cc3ccccc3)CCCCC2)cc1	none
COc1ccc(CNC(=O)CN2C(=O)CN(C(=O)NCc3ccccc3)c3ccccc32)cc1	none
COc1cc(NC(=O)c2cnc(NCc3ccccc3)nc2C)cc(OC)c1OC	none
Cc1nnc(N2CCN(C(=O)Nc3ccccc3)CC2)c2nn(-c3ccc(Cl)cc3)c(C)c12	none
COc1cc(F)ccc1-c1cc(C(=O)NCc2ccnc(N)c2)c2c(c1)ncn2C	KDM5B inh 35µM
N#Cc1ccc(NN)c([N+](=O)[O-])c1	none
CCOc1cc2c(cn1)NCCN(Cc1ccc3[nH]ccc3c1)C2	KDM5B inh 28µM
O=C(c1cccc(S(=O)(=O)N2CCOCC2)c1)N(Cc1ccco1)C1CCS(=O)(=O)C1 (stereo unspecified)	none
CCc1nc(SCC(=O)Nc2cccc(OC)c2)c2c3c(sc2n1)COC(C)(C)C3	none
Cc1noc(C)c1CN1CCC2(CC1)COCCN2C(=O)c1ccccc1	none
COc1ccc(-c2nccn3cc(C(=O)Nc4ccc(OC)c(OC)c4)nc23)cc1	none
O=C(NCc1ccccc1)N1CCC(N2C(=O)C3(CCCCC3)C2c2ccncc2)CC1 (stereo unspecified)	none
Cc1ncncc1C(=O)O	none
COCCNC(=O)Cc1c[nH]c2ncc(-c3cccnc3)cc12	none
O=C(N[C@@H]1CN(Cc2ccccc2)C[C@H]1CO)c1ncccn1	none
OC(c1cccc(C(F)(F)F)c1)c1nc(Nc2cccc(Cl)c2)n[nH]1 (stereo unspecified)	none
CN(C)c1ccc(-c2noc([C@@H]3CCCN3CC3CCCCC3)n2)cn1	KDM5B inh 39.8µM
NC(=O)Cc1c[nH]c2ncc(-c3ccc(F)cc3)cc12	KDM5B inh 35.5µM
CN(C)c1ccc(CN2Cc3[nH]cnc3C[C@H]2c2nc(-c3ccncc3)no2)cc1	none
O=C(c1cc(C2=NNC(=Nc3ccccc3F)SC2)c[nH]1)N1CCCC1	none
Cc1cc(C)n(C)c(=O)c1C(=O)N[C@@H]1COCC[C@@H]1OCc1ccccc1	none
CC(NC(=S)Nc1ccc(SC(F)F)cc1)c1ccncc1 (stereo unspecified)	none
O=C(c1nc(-c2cccnc2)no1)N1CCN(c2ccccc2)CC1	none
COc1ccc(C(=O)Nc2c(NC3CCCC3)c3ccccc3oc2=O)cc1OC	none
c1ccc(C(CNCc2cccnc2)N2CCCC2)cc1 (stereo unspecified)	none
O=C(NCCN1CCOCC1)c1nn2c(C(F)(F)F)cc(-c3ccco3)nc2c1Br	none
Fc1cc(Nc2ncc(-c3ccccc3)c3c2OCC3)cc(N2CCOCC2)c1	KDM5B inh 12.6µM
CCCCC(CC)C(=O)NCC(C)(C)CNC(=O)C(CC)CCCC (stereo unspecified)	none
CCNC(=O)COc1ccc(-c2noc(-c3ccccc3)n2)cc1OC	none
COCCCNC(=O)CCc1ncc(-c2ccccc2F)o1	none
O=C(c1cc(-c2ccccc2)c(-c2ccccc2)s1)C(c1ccccc1)c1ccccc1	none
O=C(N[C@H](Cc1ccccn1)C1CC(O)C1)c1n[nH]c2c1CCCC2 (stereo partly specified)	none
COc1ccc(OC)c(CN2CCNc3cnc(Nc4ccccc4)cc3C2)c1	KDM5B inh 35.5µM
CN(C)C[C@@H]1CN(Cc2ccccc2)C[C@H]1NC(=O)c1ccnn1C	none
CN1CC(=O)N(C2CCCNC2)Cc2c(NCCOc3ccccc3)ncnc21 (stereo unspecified)	KDM5B inh 45µM
COc1ccc(CNC(=O)c2noc(-c3ccc(C)cc3)n2)cc1OC	none
COCCN(Cc1cnn(-c2ccccc2C)c1)CC1CC1	none
C=CCOc1ccc(NC(=O)c2ccc(Cl)cc2)cc1	none
CC(C)c1ccc(CC(=O)N2CCCc3ncc(C(=O)Nc4ccn(C)n4)cc32)cc1	none
CC(C)NC(=O)N1CC[C@@H](CC(=O)O)[C@@H](CC2=NCCc3cc(F)ccc32)C1	none
O=S1(=O)CCN(C2CCCCC2)c2c(F)nc(N3CCCCC3)c(F)c21	none
c1ccc(OCc2nc(-c3ccc4c(c3)OCCCO4)cs2)cc1	none
O=C(CCc1nc2ccccc2[nH]1)N1CCCOC(Cn2cccn2)C1 (stereo unspecified)	none
COc1cccc(-c2cc(C(=O)N3CCc4c(c(-c5nncn5C)nn4C)C3)[nH]n2)c1	none
COc1ccc(-c2oc3ccc(OC)cc3c2C(=O)Nc2ccc(C(C)=O)cc2)cc1	none
Cc1cccc(-c2noc([C@@H]3C[C@@H](O)CN3Cc3cccc(C#N)c3)n2)c1	none
Cc1ccc(C(=O)N2CCCC3(C2)NC(=O)N(Cc2cccc(Cl)c2)C3=O)cc1F (stereo unspecified)	none
CC(C)(C)CC(=O)Nc1ccc(C(N)=O)c(Cl)c1	none
CCOc1ccccc1-c1nc(-c2nnn3c2COC(c2ccc(OC)cc2)C3)no1 (stereo unspecified)	KDM5B inh 28.2µM
CCNC(=O)NCC1CCN(Cc2cc(Cl)cc(Cl)c2)C1 (stereo unspecified)	none
CCCS(=O)(=O)NCc1nnnn1-c1ccccc1	none
Cc1ccnc(NC(=O)CCc2nc(C(C)(C)C)no2)c1	none
O=C(CN1CCN(c2cccc(Cl)c2)CC1)NC1CCS(=O)(=O)C1 (stereo unspecified)	none
Cn1cc(-c2cc(-c3ccncc3)c3cncn3c2)cn1	KDM5B inh 32µM
COc1ccccc1CN1CC[C@H](c2nnc(Cc3c[nH]c4ccccc34)o2)C1	none
Cc1noc(C)c1C(=O)N1C[C@@H](COCC2CC2)[C@H](c2ccccn2)C1	none
CC(C)c1ccc(CNC(=O)c2noc(-c3ccc4c(c3)OCO4)n2)cc1	KDM5B inh 25µM
Cc1cc(C(=O)N[C@H]2[C@H](O)[C@H](O)C[C@@H]2c2ccc(N3CCOCC3)nc2)nn1C	KDM5B inh 31.6µM
Cc1oc(-c2ccccc2)nc1C(=O)OC(C)C(=O)NCc1ccccc1 (stereo unspecified)	none
COc1ccc(C)cc1NC(=O)C(C)OC(=O)c1ccsc1 (stereo unspecified)	none

From PubChem
